The list is not random: actives were taken first. Their share in the collection is about 3.5%.
GPR151 activ: activators of human GPR151, primary screen, cell-based, PathHunter beta-arrestin, luminescence; G-protein coupled receptor 151 (Homo sapiens), Q8TDV0; PathHunter beta-arrestin GPR151 cells; activation, % at 11.2 µM; 1% of 650,000 active; AID 1508602, 2020; in the data active = activation above about 4.9%;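 also: 0% = median of compound wells and 100% = cells with positive control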
TEAD-YAP inh: TEAD-YAP interaction inhibition, primary screen, TEAD-YAP interaction inhibitor project, luminescence, HEK-TIYL cells; TEAD-Gal4/YAP UAS-luciferase luminescence; inhibition, % at 9.12 µM; 1.4% of 640,000 active; in the data active = inhibition above about 32%;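 also: 0% = median of test compound wells and 100% = reference inhibitor wells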
MITF inh: MITF inhibitors, primary screen, biochemical, AlphaScreen, human | Microphthalmia-associated transcription factor (Homo sapiens), O75030 | 0.91% of 650,000 active | inhibition, % at 2.6 µM | AlphaScreen MITF homodimerization, bead proximity signal; in the data active = inhibition above about 50%;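 also: 0% = vehicle wells with protein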
Target sequence (O75030 whole entry, looked up): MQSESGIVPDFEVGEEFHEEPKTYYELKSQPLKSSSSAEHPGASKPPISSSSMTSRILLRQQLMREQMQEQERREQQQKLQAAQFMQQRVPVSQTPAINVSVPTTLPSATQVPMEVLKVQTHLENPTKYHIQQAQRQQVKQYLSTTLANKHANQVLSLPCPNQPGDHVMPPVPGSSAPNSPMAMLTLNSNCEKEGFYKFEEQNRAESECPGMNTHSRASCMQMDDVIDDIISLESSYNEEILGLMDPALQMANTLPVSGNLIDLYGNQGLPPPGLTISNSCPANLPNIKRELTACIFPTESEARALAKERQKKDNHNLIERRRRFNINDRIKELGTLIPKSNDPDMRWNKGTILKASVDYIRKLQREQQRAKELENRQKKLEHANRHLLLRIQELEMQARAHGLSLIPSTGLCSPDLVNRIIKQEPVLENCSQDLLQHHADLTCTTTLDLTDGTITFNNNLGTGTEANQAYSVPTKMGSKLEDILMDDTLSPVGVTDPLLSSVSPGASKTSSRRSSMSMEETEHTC
FBW7 act: FBW7 E3 ligase activators, primary screen, biochemical, AlphaScreen, human. AID 1259310, 2017. normalized activity (activation), % at 26.1 µM. AlphaScreen FBW7–phospho-cyclin E peptide binding, activator screen. 0.13% of 650,000 active. F-box/WD repeat-containing protein 7 (Homo sapiens), Q969H0; in the data active = normalized activity above about 1.9%;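 also: purified mutant Fbw7 with reduced substrate affinity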
GPR151 confirm: GPR151 activators, triplicate retest, confirmation, cell-based, PathHunter beta-arrestin, luminescence. 6,700 tested, under 10 active. GPR151 PathHunter beta-arrestin cells, 90 min; % of EA-reagent control over plate median. AID 1508609, 2020. shares compounds with GPR151 activ. activation, % at 11.2 µM;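 active = mean percent activation across replicates above the confirmation screen cutoff of 4.91%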
GPR119 ag: GPR119 activators in beta-arrestin cells, counter-screen for GPR151 activator project, cell-based, PathHunter beta-arrestin, luminescence, triplicate. 90 min; 0 = compound-well median, 100 = enzyme-acceptor control. 0.3% of 6,700 active. AID 1508611, 2020. activation, % at 11.2 µM. shares compounds with GPR151 activ;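 active = mean percent activation in the counterscreen above 29.09%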;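 also: counterscreen on off-target GPR119 to flag nonselective hits from the GPR151 activator screen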
Starred values were filed as active, the others as inactive; ! = repeats disagree.

How did COc1cc(/C=N/Nc2nnc(C(C)(C)C)c(=O)[nH]2)cc(OC)c1OC do in these assays?
GPR151 activ: 6.1*; TEAD-YAP inh: 8; MITF inh: 3; FBW7 act: 0; GPR151 confirm: 1; GPR119 ag: -3

How did COc1ccc(C(=O)/C=C/Nc2ccc(O)cc2C)cc1OC do in these assays?
GPR151 activ: -1; TEAD-YAP inh: -14; MITF inh: 7; FBW7 act: 0

How did O=C(CNc1n[nH]c(=O)[nH]c1=O)N/N=C/c1ccccc1 do in these assays?
GPR151 activ: 8.1*; TEAD-YAP inh: -1; MITF inh: 1; FBW7 act: 0; GPR151 confirm: 1; GPR119 ag: 11

Results for Cc1ccc(NC(=O)C(C)N2C(=O)c3ccccc3C2=O)cc1C (stereo not drawn) ?
GPR151 activ: 6.3*; TEAD-YAP inh: 3; MITF inh: -2; FBW7 act: 0; GPR151 confirm: 0; GPR119 ag: -8

What do the screens show for `COc1cc2sc(=NC(=O)c3ccc(C#N)cc3)n(C)c2cc1OC`?
GPR151 activ: 0; TEAD-YAP inh: 1; MITF inh: -2; FBW7 act: 0

What do the screens show for `CS(=O)(=O)Cc1ccc(C(=O)O)cc1`?
GPR151 activ: -1; TEAD-YAP inh: -2; MITF inh: 2; FBW7 act: 0

Results for COc1ccc(CCNc2cc(C)nc(N3CCOCC3)n2)cc1 ?
GPR151 activ: 1; TEAD-YAP inh: -9; MITF inh: 2; FBW7 act: 0

What do the screens show for `COc1ccc(N2CCN(CC(O)COc3ccccc3C(C)=O)CC2)cc1` (stereo not drawn)?
GPR151 activ: 5.9*; TEAD-YAP inh: 9; MITF inh: 15; FBW7 act: 0; GPR151 confirm: 0; GPR119 ag: 8

Results for CCCNc1ccnc(Nc2ccccc2)n1 ?
GPR151 activ: 1; TEAD-YAP inh: -31; MITF inh: 13; FBW7 act: 0

How did Cc1cccc(Cn2c(SCC(C)C)nc3c2c(=O)[nH]c(=O)n3C)c1 do in these assays?
GPR151 activ: 5.2*; TEAD-YAP inh: 2; MITF inh: 19; FBW7 act: 1; GPR151 confirm: 0; GPR119 ag: 1

What do the screens show for `COc1cc(S(=O)(=O)N2CC(C)OC(C)C2)ccc1Cl` (stereo not drawn)?
GPR151 activ: 8.0*; TEAD-YAP inh: -12; MITF inh: -14; FBW7 act: 0; GPR151 confirm: -1; GPR119 ag: -16

How did Fc1ccc(C2Nc3ccc(Br)cc3C(c3ccccc3)O2)cc1 (stereo not drawn) do in these assays?
GPR151 activ: 2; TEAD-YAP inh: 0; MITF inh: -6; FBW7 act: 0

Results for COC(c1ccc2c(c1)CN(C(=O)c1nc3ncccn3n1)CCO2)C1CCCCC1 (stereo not drawn) ?
GPR151 activ: 9.5*; TEAD-YAP inh: -4; MITF inh: 8; FBW7 act: 0; GPR151 confirm: 0; GPR119 ag: 11

Results for CCOC(=O)c1c(NC(=O)c2nc(S(C)(=O)=O)ncc2Cl)sc(C)c1C ?
GPR151 activ: -3; TEAD-YAP inh: 8; MITF inh: -1; FBW7 act: 1

Results for CC(=O)N1CCc2cc(Br)cc(S(=O)(=O)Nc3ccc(C)cc3Br)c21 ?
GPR151 activ: 1; TEAD-YAP inh: 6; MITF inh: 13; FBW7 act: 0

Screening data (PubChem BioAssay)
